Assay outcomes (PubChem)
KB-3-1 cytotox – kills parental KB-3-1 adenocarcinoma cells; KB-3-1 viability, CellTiter-Glo ATP luminescence, 72 h; Potency, µM (top dose mostly 46.1 µM), most hits filed as cytotoxic; actives 1.4% (n = 400,000); AID 1347075; further: on the % scale 0 is the no-effect control and ±100 the full control effect; nearly all actives have a fitted effect of over 60% in size
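Here the drug-naive KB-3-1 line serves as comparator for MDR sub-line selectivity; cells received compound titrations, 72 h at 37 °C, then CellTiter-Glo readout.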
HT1080 IDH1KD tx – HT-1080 IDH1 knockdown cell toxicity (counter line); HT-1080 IDH1 knockdown viability, ATP luminescence, 48 h; Potency, µM (top dose mostly 46.1 µM), for the others: top-dose activity, negative = toxicity, actives largely listed as cytotoxic; actives 2% (n = 360,000);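 further: 0% = DMSO wells and -100% = cell-free medium wells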
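Using the IDH1-knockdown HT-1080 line run in the same batch and compound series as the NT line, viability after 48 h at 37 °C was determined by CellTiter-Glo luminescence and expressed as % activity.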
HT1080NT lethal – kills 2HG-producing HT-1080-NT fibrosarcoma cells; HT-1080-NT fibrosarcoma viability, CellTiter-Glo ATP luminescence, 48 h; Potency, µM (series often up to 46.1 µM), without a hit: top-dose activity, negative = less viability, most hits filed as cytotoxic; actives 1.6% (n = 360,000); AID 686970;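 further: NT is the 2HG producing partner of a matched IDH1 knockdown line; 0% = DMSO-treated cells and -100% = media-only wells without cells; nearly all actives have a fitted effect of over 55% in size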
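Viability of the 2HG-overproducing fibrosarcoma line after 48 hours of compound exposure at 37 degrees C was determined by luminescence with CellTiter-Glo, and concentration-effect curves were then fitted and categorized.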
KB-V1 cytotox – kills drug-selected multidrug resistant KB-V1 cells; KB-V1 MDR cells viability, CellTiter-Glo, 72 h; Potency, µM (top dose mostly 46.1 µM), most hits filed as cytotoxic; actives 3.4% (n = 400,000); AID 1347076; further: on the % scale 0 is the no-effect control and ±100 the full control effect; nearly all actives have a fitted effect of over 60% in size
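qHTS viability screen in drug-selected KB-V1 MDR cells: 72 h compound treatment at 37 degrees C, ATP luminescence end point.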
ATXN2 expr inh – reduces ATXN2 reporter expression in HEK-293 cells | HEK-293 ATXN2-luciferase reporter, luminescence, 24 h | Potency, µM (top dose mostly 57 µM), without a hit: top-dose activity change, negative = inhibition, usual class: inhibitors | actives 0.72% (n = 360,000) | AID 1745845; further: on the % scale 0 is the no-effect control and ±100 the full control effect; nearly all actives have a fitted effect of over 55% in size
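ATXN2-luciferase reporter cells (luciferase flanked by upstream and downstream ATXN2 gene portions) were treated 24 h at 37 °C with compounds at up to 57 uM. SteadyGlo luminescence gave expression; GF-AFC fluorescence gave viability.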
ATXN viability – reduces viability in counter-screen for ATXN expression inhibitors. S2 cells (HEK-293 line with an ATXN2-luciferase reporter) viability, CellTiter-Fluor protease fluorescence, 24 h. Potency, µM (doses to about 56.7 µM), usual class: cytotoxic. actives 0.49% (n = 400,000). AID 651635; further: nearly all actives have a fitted effect of over 40% in size
Active calls of the source: *; i = inactive; ? = inconclusive; nt = not tested or not shown; [ ] = remark or other dose. In the library only some 6.2% were active in any assay of this set; here they are far more common. The call rests on the fitted dose curve; in most records, active means well fitted curve in the direction sought with a large enough effect; inconclusive means small, poorly fitted or top-dose-only effect, or another doubt; inactive means no such curve, though single readings can be large; an effect the other way counts as inactive or inconclusive. Potency means the concentration at half of the fitted maximal effect.

SMILES | KB-3-1 cytotox | HT1080 IDH1KD tx | HT1080NT lethal | KB-V1 cytotox | ATXN2 expr inh | ATXN viability
c1ccc2c(c1)CCCN2 | i | nt | nt | i | nt | nt
O=C(COc1ccccc1)Nc1ccc2[nH]c(=O)[nH]c2c1 | i | -2% | 14% | i | -11% | i
COc1cccc(-c2cccc(-c3nc(C(=O)NCc4ccc(Oc5ccccc5)cc4)cc4c3[C@H](CCO)N(S(=O)C(C)(C)C)C4)c2)c1 (some centres undefined) | i | ? | ? | ? | ? | ?
O=C(Nc1cccc(C(F)(F)F)c1)c1cc2c(=O)c3ccccc3oc2nc1C(F)(F)F | i | 2% | -4% | 21µM* | -19% | i
O=C(CCSCCC(=O)NN=Cc1ccccc1O)NN=Cc1ccccc1O | nt | -25% | 4% | nt | ? | ?
O=C(OCCN1C(=O)c2cccc3c(N4CCOCC4)ccc(c23)C1=O)c1ccc(Cl)cc1 | i | 2.3µM* | ? | i | -21% | nt
O=C1CC(SC(=NCc2ccc3c(c2)OCO3)Nc2ccccc2)C(=O)N1c1ccccc1 (centres undefined) | i | -9% | -1% | i | -15% | i
CCOC(=O)Cn1c(=O)cc(-c2ccccc2)c2c(C)nn(C)c21 | i | nt | nt | i | -4% | i
C[C@@H](Cc1cc2c(c(C(N)=O)c1)N(CCCO)CC2)NCCOc1ccccc1OCC(F)(F)F | nt | nt | nt | nt | -13% | nt
COc1cccc(C2(CC(=O)N3CCN(c4ccccn4)CC3)CC(=O)N(C3CCCC3)C2=O)c1 (centres undefined) | nt | nt | nt | nt | nt | i
Cc1nc2ccccc2nc1CN1CCOc2ccc(CN3CCc4sccc4C3)cc2C1 | nt | nt | nt | nt | nt | i
COc1ccc(C2Nc3ccccc3C(=O)N2O)cc1OC (centres undefined) | i | 10% | 1% | 15µM* | 6% | i
COc1ccc(CN=Cc2c(O)[nH]c3ccccc23)cc1 | i | -1% | 0% | ? | -11%[11.3 µM] | ?
COc1ccccc1N1CCN(c2nc3ccc(C(=O)c4ccccc4)cc3n3c(C)nnc23)CC1 | i | nt | nt | i | nt | nt
COc1cc(NC(=O)CSc2nc3ccccc3n2-c2ccccc2)c(C)cc1[N+](=O)[O-] | i | -5% | 0% | 8.2µM* | -9% | i
CC(/C=C1\SC(=Nc2cccnc2)NC1=O)=C\c1ccccc1 | 16µM* | 0% | -16% | 8.2µM* | -2% | i
COc1ccc(NS(=O)(=O)c2ccc(NC(=S)NC(=O)C(C)C)cc2)cc1 | i | 0% | -12% | i | 0% | i
Cc1ccc(-c2c[n+](CC(=O)Nc3nc(-c4ccccc4)cs3)c3n2CCC3)cc1 | i | 23µM* | ? | i | 1% | i
O=C1c2ccccc2-c2onc3ccc(NCc4ccco4)c1c23 | i | ? | -21% | 10µM* | ? | 14µM*
COc1ccc(-c2nc(CSCC(=O)NCCC3=CCCCC3)c(C)o2)cc1OC | i | -9% | -21% | 21µM* | 2% | ?
C=CCn1c(SCc2ccc(Cl)cc2)nc2cc(C(=O)N3CCC(C(N)=O)CC3)ccc2c1=O | ? | 3% | -5% | 26µM* | -26% | i
N#Cc1cnn2c(-c3ccc(Cl)cc3Cl)ccnc12 | i | 1% | 24% | 16µM* | -26% | i
CCOC(=O)C1=C(C)NC(=O)NC1c1cn(-c2ccccc2)nc1-c1cccs1 (centres undefined) | i | ? | ? | 21µM* | -7% | i
Cn1c(CN2CCOCC2)nc2cc(NC(=O)c3ccc(F)cc3)ccc21 | i | 0% | -10% | 16µM* | -17% | i
COCCCNCCOCCOc1ccccc1-c1ccccc1 | i | -15% | -8% | 23µM* | -7% | i
SMILES | KB-3-1 cytotox | HT1080 IDH1KD tx | HT1080NT lethal | KB-V1 cytotox | ATXN2 expr inh | ATXN viability
O=C(NC1CCCC1)c1cnn2c(C(F)(F)F)cc(-c3ccc4c(c3)OCO4)nc12 | i | 10% | 4% | ? | ? | i
FC(F)(F)c1nc(-c2cccs2)ncc1-c1nnnn1-c1ccc(Cl)cc1 | ? | ? | ? | 16µM* | 22µM* | ?
CC1(c2nnc(-c3ccccc3)o2)CC(c2ccc(Cl)cc2)=NO1 (centres undefined) | i | 5% | 2% | i | -5% | i
COc1ccc(S(=O)(=O)N2CCN(C3Cc4ccccc4C3)CC2)cc1 | i | 8% | -4% | 21µM* | -1% | i
Cc1ccc(Sc2c(C=O)c3ccccc3n2C)cc1 | 23µM* | ? | ? | ? | -16% | i
Cn1cc(C(=O)Nc2ccc(Cl)cc2)c(C(F)(F)F)n1 | i | 1% | 1% | i | nt | i
Cc1c(Nc2nc(-c3ccc(Cl)cc3)cs2)c(=O)n(-c2ccccc2)n1C | ? | -17% | -7% | 7.3µM* | -11% | i
O=C(Nc1ccc(S(=O)(=O)N2CCOCC2)cc1)c1cc(-c2cc(Cl)ccc2O)n[nH]1 | 12µM* | 16µM* | ? | ? | nt | ?
COc1cc(C(=O)NC2CCCCC2)ccc1OCc1ccc(Cl)cc1Cl | i | 13% | 0% | ? | -15%[11.3 µM] | i
CCOC(=O)c1c(C)n(-c2ccc(C)cc2)c2ccc(OCC(O)CNCCCO)cc12 (centres undefined) | i | 23µM* | ? | ? | ? | ?
Cc1cnc(C)c(-c2cc(F)cc3c2OC(CNC(=O)CN2CCCC2)C3)n1 (centres undefined) | nt | nt | nt | nt | nt | i
Cc1ccccc1Cn1c(CN2CCC(C(=O)NCCc3ccccc3)CC2)cc2ccccc21 | i | nt | nt | i | -5% | ?
Cc1cc(NC(=O)Cn2cnc3sc(C)c(C)c3c2=O)no1 | i | -11% | 0% | i | -7% | i
Cc1c(C(=O)NCc2cccc(Cl)c2)sc2nc[nH]c(=O)c12 | i | nt | nt | i | nt | nt
COc1ccc(C2C(C#N)=C(N)Oc3cc4c(cc32)OCO4)cc1 (centres undefined) | i | -23% | -21% | i | -26% | i
Cc1ccc(-n2c(=O)c3c4c(sc3n(CC(=O)Nc3ccccc3C)c2=O)CCCCC4)cc1C | i | nt | nt | i | 6% | i
NC(=O)c1cccc(-c2ccnc3c2CC(C(=O)Nc2cccc(C(F)(F)F)c2)O3)c1 (centres undefined) | ? | ? | ? | 23µM* | ? | i
CC(=O)Nc1ccc(S(=O)(=O)N2CCC(N3CCN(Cc4ccc(C)cc4)C(=O)C3=O)CC2)cc1 | i | nt | nt | i | 6% | i
